# In publication PMC7862700, “An all-to-all approach to the identification of sequence-specific readers for epigenetic DNA modifications on cytosine”:
# Target: T1, ELK4 (Homo sapiens, UniProt P28324-2 1-405)
# T1 sequence: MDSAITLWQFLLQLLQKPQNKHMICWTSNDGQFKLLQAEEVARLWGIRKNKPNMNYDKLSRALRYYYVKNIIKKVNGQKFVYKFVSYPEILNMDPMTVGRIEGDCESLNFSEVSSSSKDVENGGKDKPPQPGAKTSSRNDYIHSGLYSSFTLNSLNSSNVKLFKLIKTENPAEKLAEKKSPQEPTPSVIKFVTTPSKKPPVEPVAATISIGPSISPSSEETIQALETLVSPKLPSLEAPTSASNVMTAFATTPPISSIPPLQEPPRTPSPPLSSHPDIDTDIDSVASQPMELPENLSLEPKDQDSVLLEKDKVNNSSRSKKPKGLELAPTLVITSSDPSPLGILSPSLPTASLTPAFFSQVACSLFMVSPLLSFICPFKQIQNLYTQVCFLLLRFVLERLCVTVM
# Test: DAPPL (digital affinity profiling via proximity ligation, sequencing); 10 mM Tris-HCl pH 7.5, 50 mM NaCl, 1 mM DTT, 4% glycerol, room temperature, 30 min; GST-TFs on glutathione beads, 16-mer random dsDNA library, 0.1% formaldehyde crosslink after washing; high values mean tight binding
# Settings: protein: recombinant; tags: N-terminal GST; dsDNA, one strand shown
# In short: (§1)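 Binding signal is defined as a hexamer's read frequency for one factor over its frequency for the tag-only sample. To obtain reads, GST-fused human transcription factors were expressed in yeast, captured on glutathione beads, barcoded with DNA and pooled with that sample. Pools met 200 nmole of a 16-mer random double-stranded DNA library in Tris/NaCl/DTT/glycerol buffer for 30 min at room temperature before washing, 0.1% formaldehyde crosslinking, proximity ligation (BsaI/T4 ligase, 1 h, 37 °C), PCR and Illumina NextSeq500 sequencing.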
row,Sequence,binding signal
1,TGGACC,"1.03 fold enrichment (6-mer frequency, TF over GST control)"
2,TGCTGC,"1.22 fold enrichment (6-mer frequency, TF over GST control)"
3,CCACAC,"1.04 fold enrichment (6-mer frequency, TF over GST control)"
4,CGGCCT,"1.13 fold enrichment (6-mer frequency, TF over GST control)"
5,GCCCAC,"1 fold enrichment (6-mer frequency, TF over GST control)"
6,TTGGTC,"1.15 fold enrichment (6-mer frequency, TF over GST control)"
7,CATCCA,"1.07 fold enrichment (6-mer frequency, TF over GST control)"
8,TTGCCG,"1 fold enrichment (6-mer frequency, TF over GST control)"
9,TGGTCA,"1.04 fold enrichment (6-mer frequency, TF over GST control)"
10,AGCAAC,"1.12 fold enrichment (6-mer frequency, TF over GST control)"
11,AAAGCG,"1.25 fold enrichment (6-mer frequency, TF over GST control)"
12,GGGTTC,"1 fold enrichment (6-mer frequency, TF over GST control)"
13,CATACG,"1.07 fold enrichment (6-mer frequency, TF over GST control)"
14,CCGATG,"1.07 fold enrichment (6-mer frequency, TF over GST control)"
15,ATGCCG,"1.15 fold enrichment (6-mer frequency, TF over GST control)"
16,CCACCT,"1.21 fold enrichment (6-mer frequency, TF over GST control)"
17,GCGCGC,"1.1 fold enrichment (6-mer frequency, TF over GST control)"
18,CGCCCG,"1.09 fold enrichment (6-mer frequency, TF over GST control)"
19,TCAACA,"1.03 fold enrichment (6-mer frequency, TF over GST control)"

row,Sequence,binding signal
1,ACCACA,"1.13 fold enrichment (6-mer frequency, TF over GST control)"
2,GTCCCA,"1.13 fold enrichment (6-mer frequency, TF over GST control)"
3,TGGTGC,"1.14 fold enrichment (6-mer frequency, TF over GST control)"
4,ACATGG,"1.22 fold enrichment (6-mer frequency, TF over GST control)"
5,GTCTTG,"1.02 fold enrichment (6-mer frequency, TF over GST control)"
6,ATGGTG,"1.17 fold enrichment (6-mer frequency, TF over GST control)"
7,ACCACC,"1.16 fold enrichment (6-mer frequency, TF over GST control)"
8,TGCCAA,"1.06 fold enrichment (6-mer frequency, TF over GST control)"
9,GCTGCC,"1.2 fold enrichment (6-mer frequency, TF over GST control)"
10,GCCCCA,"1.06 fold enrichment (6-mer frequency, TF over GST control)"
11,CCGCTG,"1.2 fold enrichment (6-mer frequency, TF over GST control)"
12,ACGTTG,"1.12 fold enrichment (6-mer frequency, TF over GST control)"
13,CCATGC,"1.13 fold enrichment (6-mer frequency, TF over GST control)"
14,GTTGAT,"1.17 fold enrichment (6-mer frequency, TF over GST control)"
15,AAGGGT,"1.15 fold enrichment (6-mer frequency, TF over GST control)"
16,GTCTAC,"1 fold enrichment (6-mer frequency, TF over GST control)"
17,CATCGC,"1.14 fold enrichment (6-mer frequency, TF over GST control)"
18,AAGGCA,"1.03 fold enrichment (6-mer frequency, TF over GST control)"
19,GGTTTT,"1.03 fold enrichment (6-mer frequency, TF over GST control)"

# Target: T2, ELF3 (Homo sapiens, UniProt P78545 1-371)
# T2 sequence: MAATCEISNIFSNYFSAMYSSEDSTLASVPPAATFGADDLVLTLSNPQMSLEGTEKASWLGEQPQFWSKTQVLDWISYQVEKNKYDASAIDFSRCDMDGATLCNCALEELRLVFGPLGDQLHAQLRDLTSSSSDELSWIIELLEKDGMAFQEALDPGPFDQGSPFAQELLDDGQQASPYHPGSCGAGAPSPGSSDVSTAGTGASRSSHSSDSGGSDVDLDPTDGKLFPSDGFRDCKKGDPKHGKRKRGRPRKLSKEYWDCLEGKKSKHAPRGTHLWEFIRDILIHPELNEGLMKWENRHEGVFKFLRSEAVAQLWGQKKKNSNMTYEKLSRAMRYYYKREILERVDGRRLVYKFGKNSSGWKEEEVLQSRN
# Test: as above
# Settings: protein: recombinant; tags: N-terminal GST; dsDNA, one strand shown
# In short: as §1
row,Sequence,binding signal
1,TGGACC,"1.19 fold enrichment (6-mer frequency, TF over GST control)"
2,TGCTGC,"1.11 fold enrichment (6-mer frequency, TF over GST control)"
3,CGGCCT,"1.03 fold enrichment (6-mer frequency, TF over GST control)"
4,GCCCAC,"1.03 fold enrichment (6-mer frequency, TF over GST control)"
5,TTGCCG,"1.09 fold enrichment (6-mer frequency, TF over GST control)"
6,TGGTCA,"1.1 fold enrichment (6-mer frequency, TF over GST control)"
7,AAAGCG,"1.14 fold enrichment (6-mer frequency, TF over GST control)"
8,GGGTTC,"1.02 fold enrichment (6-mer frequency, TF over GST control)"
9,CATACG,"1.07 fold enrichment (6-mer frequency, TF over GST control)"
10,CCGATG,"1.11 fold enrichment (6-mer frequency, TF over GST control)"
11,CCACCT,"1.3 fold enrichment (6-mer frequency, TF over GST control)"
12,GCGCGC,"1.05 fold enrichment (6-mer frequency, TF over GST control)"
13,CGCCCG,"1.14 fold enrichment (6-mer frequency, TF over GST control)"
14,TCAACA,"1.12 fold enrichment (6-mer frequency, TF over GST control)"
15,ACCACA,"1.02 fold enrichment (6-mer frequency, TF over GST control)"
16,GTCCCA,"1.08 fold enrichment (6-mer frequency, TF over GST control)"
17,ACATGG,"1.17 fold enrichment (6-mer frequency, TF over GST control)"
18,ATGGTG,"1.07 fold enrichment (6-mer frequency, TF over GST control)"
19,ACCACC,"1.21 fold enrichment (6-mer frequency, TF over GST control)"
20,TGCCAA,"1.17 fold enrichment (6-mer frequency, TF over GST control)"
21,CCGCTG,"1.01 fold enrichment (6-mer frequency, TF over GST control)"
22,CCATGC,"1.18 fold enrichment (6-mer frequency, TF over GST control)"
23,GGTTTT,"1.14 fold enrichment (6-mer frequency, TF over GST control)"

# Target: CRX (Homo sapiens, UniProt O43186 1-299)
# Test: as above
# Settings: protein: recombinant; tags: N-terminal GST; dsDNA, one strand shown
# In short: as §1
# Sequence of CRX (O43186 whole entry): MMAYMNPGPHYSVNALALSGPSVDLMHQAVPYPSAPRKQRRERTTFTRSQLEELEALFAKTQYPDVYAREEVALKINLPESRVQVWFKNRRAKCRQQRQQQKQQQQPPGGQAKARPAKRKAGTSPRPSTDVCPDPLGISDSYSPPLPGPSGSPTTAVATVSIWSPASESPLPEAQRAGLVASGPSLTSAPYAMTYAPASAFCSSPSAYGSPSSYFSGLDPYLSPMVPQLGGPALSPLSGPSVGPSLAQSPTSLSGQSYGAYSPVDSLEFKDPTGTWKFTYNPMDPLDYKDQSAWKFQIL
row,Sequence,binding signal
1,AAAGCG,"1.14 fold enrichment (6-mer frequency, TF over GST control)"
2,GTTGAT,"1.1 fold enrichment (6-mer frequency, TF over GST control)"
3,GGTTTT,"1.19 fold enrichment (6-mer frequency, TF over GST control)"

# Target: ETV1 (Homo sapiens, UniProt P50549 1-477)
# Test: as above
# Settings: protein: recombinant; tags: N-terminal GST; dsDNA, one strand shown
# In short: as §1
# Sequence of ETV1 (P50549 whole entry): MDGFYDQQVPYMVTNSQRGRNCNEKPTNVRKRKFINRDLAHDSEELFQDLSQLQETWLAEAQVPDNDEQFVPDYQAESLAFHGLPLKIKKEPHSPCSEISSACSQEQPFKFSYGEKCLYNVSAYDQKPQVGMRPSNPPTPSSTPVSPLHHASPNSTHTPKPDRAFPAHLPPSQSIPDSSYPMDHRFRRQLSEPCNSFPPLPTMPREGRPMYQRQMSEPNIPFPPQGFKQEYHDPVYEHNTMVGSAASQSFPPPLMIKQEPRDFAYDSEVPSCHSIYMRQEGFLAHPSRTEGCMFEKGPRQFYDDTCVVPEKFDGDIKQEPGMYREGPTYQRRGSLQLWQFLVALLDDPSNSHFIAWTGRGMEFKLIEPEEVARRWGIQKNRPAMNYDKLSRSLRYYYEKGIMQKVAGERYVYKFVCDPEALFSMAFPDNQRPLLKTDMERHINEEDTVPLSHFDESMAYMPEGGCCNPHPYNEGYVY
row,Sequence,binding signal
1,TGGACC,"1.08 fold enrichment (6-mer frequency, TF over GST control)"
2,TGCTGC,"1.13 fold enrichment (6-mer frequency, TF over GST control)"
3,CCACAC,"1.1 fold enrichment (6-mer frequency, TF over GST control)"
4,CGGCCT,"1.05 fold enrichment (6-mer frequency, TF over GST control)"
5,GCCCAC,"1 fold enrichment (6-mer frequency, TF over GST control)"
6,TTGGTC,"1.17 fold enrichment (6-mer frequency, TF over GST control)"
7,TTGCCG,"1.09 fold enrichment (6-mer frequency, TF over GST control)"
8,TGGTCA,"1.02 fold enrichment (6-mer frequency, TF over GST control)"
9,AAAGCG,"1.05 fold enrichment (6-mer frequency, TF over GST control)"
10,GGGTTC,"1.08 fold enrichment (6-mer frequency, TF over GST control)"
11,CATACG,"1.06 fold enrichment (6-mer frequency, TF over GST control)"
12,CCGATG,"1.1 fold enrichment (6-mer frequency, TF over GST control)"
13,ATGCCG,"1.11 fold enrichment (6-mer frequency, TF over GST control)"
14,CCACCT,"1.07 fold enrichment (6-mer frequency, TF over GST control)"
15,GCGCGC,"1.09 fold enrichment (6-mer frequency, TF over GST control)"
16,CGCCCG,"1.13 fold enrichment (6-mer frequency, TF over GST control)"

row,Sequence,binding signal
1,TCAACA,"1.06 fold enrichment (6-mer frequency, TF over GST control)"
2,ACCACA,"1.09 fold enrichment (6-mer frequency, TF over GST control)"
3,GTCCCA,"1.14 fold enrichment (6-mer frequency, TF over GST control)"
4,TGGTGC,"1.06 fold enrichment (6-mer frequency, TF over GST control)"
5,ACATGG,"1.14 fold enrichment (6-mer frequency, TF over GST control)"
6,ATGGTG,"1.11 fold enrichment (6-mer frequency, TF over GST control)"
7,ACCACC,"1.02 fold enrichment (6-mer frequency, TF over GST control)"
8,GCTGCC,"1.19 fold enrichment (6-mer frequency, TF over GST control)"
9,GCCCCA,"1.03 fold enrichment (6-mer frequency, TF over GST control)"
10,ACGTTG,"1.06 fold enrichment (6-mer frequency, TF over GST control)"
11,GTTGAT,"1.09 fold enrichment (6-mer frequency, TF over GST control)"
12,AAGGGT,"1.05 fold enrichment (6-mer frequency, TF over GST control)"
13,GTCTAC,"1.19 fold enrichment (6-mer frequency, TF over GST control)"
14,CATCGC,"1.06 fold enrichment (6-mer frequency, TF over GST control)"
15,AAGGCA,"1.1 fold enrichment (6-mer frequency, TF over GST control)"
16,GGTTTT,"1.15 fold enrichment (6-mer frequency, TF over GST control)"

# Target: T3, ERF (Homo sapiens, UniProt P50548 1-548)
# T3 sequence: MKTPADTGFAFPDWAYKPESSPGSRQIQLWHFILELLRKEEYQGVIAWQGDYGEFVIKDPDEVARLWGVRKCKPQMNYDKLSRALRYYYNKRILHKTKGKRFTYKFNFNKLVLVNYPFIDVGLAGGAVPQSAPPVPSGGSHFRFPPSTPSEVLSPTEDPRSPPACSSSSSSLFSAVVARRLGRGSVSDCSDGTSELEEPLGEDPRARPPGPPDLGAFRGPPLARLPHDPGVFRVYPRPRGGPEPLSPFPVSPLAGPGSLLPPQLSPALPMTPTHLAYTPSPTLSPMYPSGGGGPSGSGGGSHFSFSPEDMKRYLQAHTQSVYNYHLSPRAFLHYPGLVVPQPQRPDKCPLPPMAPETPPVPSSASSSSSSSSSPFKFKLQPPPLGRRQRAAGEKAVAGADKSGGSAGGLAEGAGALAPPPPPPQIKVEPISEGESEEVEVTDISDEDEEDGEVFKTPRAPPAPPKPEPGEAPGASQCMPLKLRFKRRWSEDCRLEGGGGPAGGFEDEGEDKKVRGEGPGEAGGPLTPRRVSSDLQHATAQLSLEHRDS
# Test: as above
# Settings: protein: recombinant; tags: N-terminal GST; dsDNA, one strand shown
# In short: as §1
row,Sequence,binding signal
1,TGGACC,"1.11 fold enrichment (6-mer frequency, TF over GST control)"
2,TGCTGC,"1.07 fold enrichment (6-mer frequency, TF over GST control)"
3,CCACAC,"1.08 fold enrichment (6-mer frequency, TF over GST control)"
4,CGGCCT,"1.06 fold enrichment (6-mer frequency, TF over GST control)"
5,GCCCAC,"1.09 fold enrichment (6-mer frequency, TF over GST control)"
6,TTGGTC,"1.08 fold enrichment (6-mer frequency, TF over GST control)"
7,CATCCA,"1.01 fold enrichment (6-mer frequency, TF over GST control)"
8,AGCAAC,"1.11 fold enrichment (6-mer frequency, TF over GST control)"
9,AAAGCG,"1.13 fold enrichment (6-mer frequency, TF over GST control)"
10,CATACG,"1.13 fold enrichment (6-mer frequency, TF over GST control)"
11,CCGATG,"1.1 fold enrichment (6-mer frequency, TF over GST control)"
12,ATGCCG,"1.01 fold enrichment (6-mer frequency, TF over GST control)"
13,CCACCT,"1.13 fold enrichment (6-mer frequency, TF over GST control)"
14,GCGCGC,"1.22 fold enrichment (6-mer frequency, TF over GST control)"
15,CGCCCG,"1.09 fold enrichment (6-mer frequency, TF over GST control)"
